Compounds without any hit were thinned out: in the full panel of roughly 83,000, 20% have a hit.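 96-well plates, one dose, 48 hours. Percent growth reported; active if below 10.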 Activity calls are given as the source filed them.
tested on: HCT-15 colon; assay: NCI-60 one-dose screen, 48 h (100 = growth as untreated, 0 = no growth, -100 = all killed); conditions: 10 µM unless noted

Compound	growth
COc1ccc(-c2nc(N=Nc3c(O)[nH]c4ccccc34)nc(N3CCOCC3)c2C#N)cc1	69.9% (inactive)
COc1cc2nc(-c3ccc(C(F)(F)F)cc3)cc(OCCN3CCCC3)c2cc1OC	67.3% (inactive)
NC(=S)N/N=C(/c1ccccc1)c1ccccc1N	84.7% (inactive)
C=C(C)[C@@H]1CC[C@]2(C=O)CC[C@]3(C)[C@H](CC[C@@H]4[C@@]5(C)CCCNC(C)(C)[C@@H]5CC[C@]43C)[C@@H]12	34.3% (inactive)
CCCNC(=O)Oc1ccc(/C(=C(\C)c2ccccc2)c2ccc(OCCN3CCCCC3)cc2)cc1	19.2% (inactive)
CCOC(=O)Oc1c(OC)cc(C(=O)O[C@@H]2C[C@@H]3CN4CCc5c([nH]c6cc(OC)ccc56)[C@H]4C[C@@H]3[C@H](C(=O)OC)[C@H]2OC)cc1OC	44.1% (inactive)
COc1ccc(OC)c(/C=C/[C@H]2O[C@@H](C)[C@H](O)[C@@H]2O)c1	103% (inactive)
CCC(=O)c1ccc(O)c(OC)c1	111% (inactive)
Clc1cc(Cl)cc(N2N=C(c3cccc(Nc4ccncc4)c3)CC2c2ccccc2)c1 (stereo unspecified)	-71.9% (active)
Fc1cc(C2=NNC(c3ccc[nH]3)C2)ccc1-n1ccc(C(F)(F)F)n1 (stereo unspecified)	94.1% (inactive)
Clc1nc(Nc2ccccc2)nc(Nc2ccccc2)n1	100% (inactive)
Cn1c(=O)c2[nH]c(CCCc3nc4c([nH]3)c(=O)n(C)c(=O)n4C)nc2n(C)c1=O	115% (inactive)
C=C1C(=O)O[C@H]2[C@H]1CC/C(COC(=O)NCCc1c[nH]c3ccc(Cl)cc13)=C\CC[C@@]1(C)O[C@@H]21	-66.6% (active)
Cc1[nH]c(C(=O)Nc2ccccc2OCc2cccc(C(=O)NCCN)c2)c(Cl)c1Cl	86.3% (inactive)
COc1cc2oc(-c3cccc(C(=O)Nc4ccc(Cl)cc4)c3)cc(=O)c2c(OC)c1OC	17% (inactive)
O=C(Nc1nc2ccc(S(=O)(=O)Nc3ccc(C4(C(F)(F)F)CC4)cc3)cc2[nH]1)c1cnccn1	29.5% (inactive)
CCCCCCCCCCN=C(N)N=C(N)N	71.1% (inactive)
CC(C)NC(=O)N1C(=O)CCC1NNC(=O)c1ccc([N+](=O)[O-])cc1 (stereo unspecified)	107% (inactive)
N#Cc1cc(-c2nc3ccccc3s2)c(=O)n(NS(=O)(=O)c2ccc(Cl)cc2)c1N	103% (inactive)

Compound	growth
O=C1c2ccccc2-c2c1c1c(NCCCO)nc3ccccc3c1n2Cc1ccccc1	66% (inactive)
COC(=O)N[C@H]1CCc2cc(OC)c(OC)c(OC)c2-c2ccc(SC)c(=O)cc21	9.48% (active)
COc1nccnn1	98.1% (inactive)
Cc1ccc(C(=O)Nc2ccccc2C(=O)N/N=C(\c2ccccc2)c2ccccn2)cc1	29.1% (inactive)
CCCCN(CCCC)CCc1c(C)cc(C)c(CCN(CCCC)CCCC)c1O	36.7% (inactive)
Nc1cc(N)c2cccnc2c1O	83.7% (inactive)
CN1CCCC1=Nc1ccccc1	111% (inactive)
COc1ccc(CNC(=O)COc2ccc(/C=N/Nc3nc4ccccc4s3)cc2)cc1	31% (inactive)
O=C1OC(=O)C2C1CC=CC2c1ccccc1 (stereo unspecified)	105% (inactive)
COc1ccc(CC(C)=C(c2ccc(OCCN(C)C)cc2)c2ccc(OCCN(C)C)cc2)cc1	62.8% (inactive)
O=C(N=Nc1c(O)[nH]c2ccc(F)cc12)c1cc2ccccc2[nH]1	96% (inactive)
O=S(=O)(NCCNc1nccc(-c2c(-c3cccc(F)c3)nc3occn23)n1)c1cccc2ccccc12	41.5% (inactive)
O=S(=O)(c1ccc(N/N=C\c2ccccc2)cc1)c1ccc(N/N=C/c2ccccc2)cc1	88.7% (inactive)
CCOc1ccc(/C=N/Nc2cc(C)nc3ccc(Cl)cc23)cc1	-0.545% (active)
CC(C)Cc1ccc(C(C)C(=O)NCc2c[nH]c3ccc(Cl)cc23)cc1 (stereo unspecified)	91.2% (inactive)
COc1ccccc1OCC(=O)N1CCCCCC1	103% (inactive)
Nc1nc(SN=Nc2ccc(S(N)(=O)=O)cc2)c2[nH]cnc2n1	12.6% (inactive)
COc1ccc(C2CC(n3nnnc3-c3ccccc3)=NN2)cc1 (stereo unspecified)	52.4% (inactive)
CC(c1ccccc1)n1ccnc1CO (stereo unspecified)	107% (inactive)

tested on: HT29 colon; assay: as above; conditions: 10 µM unless noted

Compound	growth
COc1ccc(-c2nc(N=Nc3c(O)[nH]c4ccccc34)nc(N3CCOCC3)c2C#N)cc1	49.2% (inactive)
COc1cc2nc(-c3ccc(C(F)(F)F)cc3)cc(OCCN3CCCC3)c2cc1OC	66.4% (inactive)
NC(=S)N/N=C(/c1ccccc1)c1ccccc1N	54.8% (inactive)
C=C(C)[C@@H]1CC[C@]2(C=O)CC[C@]3(C)[C@H](CC[C@@H]4[C@@]5(C)CCCNC(C)(C)[C@@H]5CC[C@]43C)[C@@H]12	14% (inactive)
CCCNC(=O)Oc1ccc(/C(=C(\C)c2ccccc2)c2ccc(OCCN3CCCCC3)cc2)cc1	4.11% (active)
CCOC(=O)Oc1c(OC)cc(C(=O)O[C@@H]2C[C@@H]3CN4CCc5c([nH]c6cc(OC)ccc56)[C@H]4C[C@@H]3[C@H](C(=O)OC)[C@H]2OC)cc1OC	36.7% (inactive)
COc1ccc(OC)c(/C=C/[C@H]2O[C@@H](C)[C@H](O)[C@@H]2O)c1	104% (inactive)
CCC(=O)c1ccc(O)c(OC)c1	103% (inactive)
Clc1cc(Cl)cc(N2N=C(c3cccc(Nc4ccncc4)c3)CC2c2ccccc2)c1 (stereo unspecified)	1.2% (active)
Fc1cc(C2=NNC(c3ccc[nH]3)C2)ccc1-n1ccc(C(F)(F)F)n1 (stereo unspecified)	92.9% (inactive)
Clc1nc(Nc2ccccc2)nc(Nc2ccccc2)n1	116% (inactive)
Cn1c(=O)c2[nH]c(CCCc3nc4c([nH]3)c(=O)n(C)c(=O)n4C)nc2n(C)c1=O	109% (inactive)
C=C1C(=O)O[C@H]2[C@H]1CC/C(COC(=O)NCCc1c[nH]c3ccc(Cl)cc13)=C\CC[C@@]1(C)O[C@@H]21	-73.6% (active)
Cc1[nH]c(C(=O)Nc2ccccc2OCc2cccc(C(=O)NCCN)c2)c(Cl)c1Cl	38.2% (inactive)
COc1cc2oc(-c3cccc(C(=O)Nc4ccc(Cl)cc4)c3)cc(=O)c2c(OC)c1OC	4.57% (active)
O=C(Nc1nc2ccc(S(=O)(=O)Nc3ccc(C4(C(F)(F)F)CC4)cc3)cc2[nH]1)c1cnccn1	15.6% (inactive)
CCCCCCCCCCN=C(N)N=C(N)N	41.6% (inactive)
CC(C)NC(=O)N1C(=O)CCC1NNC(=O)c1ccc([N+](=O)[O-])cc1 (stereo unspecified)	106% (inactive)
N#Cc1cc(-c2nc3ccccc3s2)c(=O)n(NS(=O)(=O)c2ccc(Cl)cc2)c1N	109% (inactive)

Compound	growth
O=C1c2ccccc2-c2c1c1c(NCCCO)nc3ccccc3c1n2Cc1ccccc1	5.61% (active)
COC(=O)N[C@H]1CCc2cc(OC)c(OC)c(OC)c2-c2ccc(SC)c(=O)cc21	2.35% (active)
COc1nccnn1	97.8% (inactive)
Cc1ccc(C(=O)Nc2ccccc2C(=O)N/N=C(\c2ccccc2)c2ccccn2)cc1	24.9% (inactive)
CCCCN(CCCC)CCc1c(C)cc(C)c(CCN(CCCC)CCCC)c1O	11.9% (inactive)
Nc1cc(N)c2cccnc2c1O	87.4% (inactive)
CN1CCCC1=Nc1ccccc1	98.1% (inactive)
COc1ccc(CNC(=O)COc2ccc(/C=N/Nc3nc4ccccc4s3)cc2)cc1	35.5% (inactive)
O=C1OC(=O)C2C1CC=CC2c1ccccc1 (stereo unspecified)	86.3% (inactive)
COc1ccc(CC(C)=C(c2ccc(OCCN(C)C)cc2)c2ccc(OCCN(C)C)cc2)cc1	39% (inactive)
O=C(N=Nc1c(O)[nH]c2ccc(F)cc12)c1cc2ccccc2[nH]1	109% (inactive)
O=S(=O)(NCCNc1nccc(-c2c(-c3cccc(F)c3)nc3occn23)n1)c1cccc2ccccc12	34.2% (inactive)
O=S(=O)(c1ccc(N/N=C\c2ccccc2)cc1)c1ccc(N/N=C/c2ccccc2)cc1	54.7% (inactive)
CCOc1ccc(/C=N/Nc2cc(C)nc3ccc(Cl)cc23)cc1	26.9% (inactive)
CC(C)Cc1ccc(C(C)C(=O)NCc2c[nH]c3ccc(Cl)cc23)cc1 (stereo unspecified)	111% (inactive)
COc1ccccc1OCC(=O)N1CCCCCC1	95.2% (inactive)
Nc1nc(SN=Nc2ccc(S(N)(=O)=O)cc2)c2[nH]cnc2n1	9.84% (active)
COc1ccc(C2CC(n3nnnc3-c3ccccc3)=NN2)cc1 (stereo unspecified)	84.5% (inactive)
CC(c1ccccc1)n1ccnc1CO (stereo unspecified)	119% (inactive)

Reference: PubChem BioAssay (NCI)
